Measurements: the supplement of paper PMC6555819

What was measured:
Assay in all cases: PBM binding z-score (relative to random genomic background probes); higher = stronger binding; sequences stand for … in GC…GCGATTGACAGCGTAGAATGAAGG
[1] = tested on: RARb homodimer (NR concentration 270 nM)
Procedure, shortened: (§1)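 Probes were double-stranded and carried 34-nt variable regions with direct-repeat seeds, single-nucleotide variants, half-site ablations and random human genomic background sequences, printed on custom Agilent 4×180K protein-binding microarrays. Arrays were incubated 1 h with ligand-free nuclear receptor dimers in PBS pH 7.4, 2% milk, 0.02% Triton X-100, 1 mM DTT, 0.2 mg/mL BSA and 0.4 mg/ml salmon testes DNA. Antibodies against each partner (one per run) detected binding, and scanned fluorescence was regression-normalized. Binding z-scores use the random background probes as reference.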

[2] = tested on: RARg:RXRa (NR concentration 270 nM, RXRa partner concentration 90 nM)
Procedure, shortened: as §1

[3] = tested on: RARg homodimer (NR concentration 270 nM)
Procedure, shortened: as §1

[4] = tested on: RXRa DBDmut IVT, anti-RXR (DBD mutation: RXRa K156A/R161A, NR concentration 90 nM)
Procedure, shortened: as §1

[5] = tested on: RXRa homodimer (NR concentration 180 nM)
Procedure, shortened: as §1

[6] = tested on: THRa:RXRa (NR concentration 90 nM, RXRa partner concentration 90 nM)
Procedure, shortened: as §1

[7] = tested on: THRa homodimer (NR concentration 90 nM)
Procedure, shortened: as §1

[8] = tested on: VDR:RXRa (NR concentration 270 nM, RXRa partner concentration 90 nM)
Procedure, shortened: as §1

[9] = tested on: VDR homodimer (NR concentration 270 nM)
Procedure, shortened: as §1

Sequence	PBM binding z-score [1]	PBM binding z-score [2]	PBM binding z-score [3]	PBM binding z-score [4]	PBM binding z-score [5]	PBM binding z-score [6]	PBM binding z-score [7]	PBM binding z-score [8]	PBM binding z-score [9]
CGTCCAAGGTCATAGGAGGTCCGTGAAGACAGAT	3.8	5.84	5.85	3.86	6.02	4.51	2.24	4.88	3.33
GCAGACAGGTGACACGCAGGTAACTCAGGGTGGC	0.28	0.798	0.52	-0.855	0.715	0.997	-0.377	-0.517	-0.397
AATACAGGGTCATCGTTGGCCAGAGTACGCACAG	3.58	5.68	5.14	3.53	6.56	3.95	1.53	5.13	3.86
CGTCAAAGTTCAACTAAGGTAACGGAAAGCACGC	4.39	5.99	6.88	4.63	5.09	5.24	1.9	4.7	3.47
TCATATAGTTAAAGGTGAAAGTCGAACGATATGA	1.34	1.47	1.18	0.551	2.08	1.23	-0.586	1.2	-0.0826
ACAGACTGGTGATGAAGGTAACTCAGGCTATCAT	-0.356	-0.329	0.0364	-0.417	-0.393	0.478	-0.264	-0.35	-0.921
TGACTGAGGTTATAAGATCAGGGAACGTTGCAAA	0.146	1.59	0.985	0.64	1.87	1.58	-0.016	0.798	0.435
CGTCAAAGTTCAACTAAGGTAACGTAGAGCACGC	4.06	6.15	6.74	4.65	5.34	5.11	1.86	4.59	3.92
TCTACAGGGTCAAAGGCCAGAGTACGAATGTCGA	3.2	5.47	5	3.16	6.72	3.48	0.454	4.56	2.55
CCTCGGAGGACAACAGGAAGTCAGAGCTGCCAGA	0.0796	0.396	1.06	0.139	-0.479	0.205	-0.14	-0.718	-0.542
TCTTGTTGGTCAAAGGTCACACACTCGAAATGCG	5.33	7.36	6.57	2.02	8.27	4.21	2.56	5.23	3.06
TCATATAGGTAAATGCTTGGTGAAAGTCCGATCT	0.222	0.052	0.0294	1.52	0.692	0.0324	0.34	0.808	0.414
GCTGCTATGTCAGGTTGGTCAGCTAACGGGTACG	0.477	-0.153	0.0688	0.041	-0.315	-0.187	-0.332	-0.421	-0.186
ATCTCTAGGTAAAGTTCAGTGAAAGATCGATAGA	2.65	2.18	2.77	1.72	1.42	1.24	0.317	1.73	2.53
AGTCAACGTTCACTAGGTAACGTAAGATTCAGCT	0.0524	0.418	0.444	0.205	0.197	0.401	0.11	-0.186	-0.293
TCTTGTAGATCAATAGAGGTTAAGAATGTGCGCT	1.06	0.814	0.559	0.783	1.38	2.15	-0.391	1.27	0.277
TTACCAAGGTGTAAGGTCGTTGATGCACGCCTTG	0.961	0.528	0.368	0.411	1.35	2.49	1.59	1.08	1.62
CCTATTAGTTGACCATAAGGGCAAACGAAGCTCG	1.93	1.48	1.31	0.782	0.751	1.72	1.08	0.834	1.01
CCACGGAGGACAACAGGAGGTCAGAGCTGCCAGA	3.72	3.61	3.45	0.466	2.08	2.8	1.28	2.13	1.48
CCAGACAGGTGAAAGGTAACTCTGTCTGGTACGC	0.719	1.24	0.754	0.07	2.07	1.01	-0.229	0.668	0.0648
TCTTGTAGACCAACAGGAGGTTAAGAAAGATCGA	0.694	0.411	0.151	0.322	0.799	0.789	-0.614	0.492	-0.388
ATACCAAGGTGATCGTGACGTCGTTGATACTAAC	0.537	0.459	0.417	0.283	0.575	1.05	0.655	0.156	-0.00274
CGTCCAAGGTCAATGGTAGGTCAGTGAAAGCATT	5.21	7.79	6.78	3.44	5.41	4.33	2.72	4.89	2.73
AGAATGAGGTTACCAAAGATCAGGGACACGCTTG	1.72	2.29	1.89	1.2	2.64	3.33	2.17	1.54	0.768
TCAGACAGGTGAAGGTAACTAAGGTACGCAGTCG	0.841	0.733	0.744	1.14	1.05	1.43	0.595	1.01	-0.102
CGAACTAGGTCAGAACCGGACAGTGAAGGATGAT	1.76	2.4	3.3	0.258	1.12	1.72	0.00608	0.264	-0.191
